Measured values: PubChem BioAssay AID1159580 (chemical genetic matrix, 2015)
Out of some 5,500 compounds screened, about 2,000 (36%) were called active. Another 18% or so got no clear call; they are omitted. No stated cut-off is given here; in the data, active means normalized growth mostly below about 0.91 (no sharp cut-off); inconclusive means no clear call, values can overlap the other calls; inactive means mostly above about 0.92. The list shows a part of the results.

Assay: chemical genetic growth profiling, strain panel (AID 1159580);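 further: tested at 20 µM; growth read once vehicle control cultures reached saturation at 30 °C; 1 = growth at the plate median or of vehicle wells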
Conditions: growth OD
[1] = S. cerevisiae deletion strains, locus YMR307W, strain GAS1, stronger effect = lower value

Measured: normalized growth

CCC/C=C1\OC(=O)C2=C1CCC=C2
active: S. cerevisiae deletion strains, locus YGL086W, strain mad1, stronger effect = lower value 0.929 | S. cerevisiae deletion strains, locus YKL009W, strain mrt4, stronger effect = lower value 0.868
inactive: S. cerevisiae deletion strains, locus YBR021W, strain FUR4, stronger effect = lower value 0.967 | S. cerevisiae deletion strains, locus YBR229C, strain ROT2, stronger effect = lower value 1.01 | S. cerevisiae deletion strains, locus YCL029C, strain bik1, stronger effect = lower value 0.978 | S. cerevisiae deletion strains, locus YDL035C, strain GPR1, stronger effect = lower value 0.952 | S. cerevisiae deletion strains, locus YDL074C, strain BRE1, stronger effect = lower value 0.945 | S. cerevisiae deletion strains, locus YDL101C, strain DUN1, stronger effect = lower value 0.984 | S. cerevisiae deletion strains, locus YDL185W, strain tfp1, stronger effect = lower value 0.986 | S. cerevisiae deletion strains, locus YDL192W, strain arf1, stronger effect = lower value 0.972 | S. cerevisiae deletion strains, locus YDR101C, strain arx1, stronger effect = lower value 0.949 | S. cerevisiae deletion strains, locus YDR150W, strain NUM1, stronger effect = lower value 1.02 | S. cerevisiae deletion strains, locus YDR162C, strain NBP2, stronger effect = lower value 0.993 | S. cerevisiae deletion strains, locus YDR318W, strain mcm21, stronger effect = lower value 0.998 | S. cerevisiae deletion strains, locus YDR388W, stronger effect = lower value 0.978 | S. cerevisiae deletion strains, locus YDR502C, strain sam2, stronger effect = lower value 0.957 | S. cerevisiae deletion strains, locus YEL061C, strain CIN8, stronger effect = lower value 1 | S. cerevisiae deletion strains, locus YER110C, stronger effect = lower value 0.971 | S. cerevisiae deletion strains, locus YER155C, strain BEM2, stronger effect = lower value 1.03 | S. cerevisiae deletion strains, locus YER167W, strain BCK2, stronger effect = lower value 0.998 | S. cerevisiae deletion strains, locus YGL078C, strain dbp3, stronger effect = lower value 0.963 | S. cerevisiae deletion strains, locus YGL248W, strain PDE1, stronger effect = lower value 0.975 | S. cerevisiae deletion strains, locus YGR135W, strain pre9, stronger effect = lower value 0.965 | S. cerevisiae deletion strains, locus YGR252W, strain gcn5, stronger effect = lower value 0.974 | S. cerevisiae deletion strains, locus YHR030C, strain SLT2, stronger effect = lower value 1.02 | S. cerevisiae deletion strains, locus YHR079C, strain IRE1 (second series), stronger effect = lower value 0.987 | S. cerevisiae deletion strains, locus YHR094C, strain hxt1, stronger effect = lower value 0.982 | S. cerevisiae deletion strains, locus YHR129C, strain ARP1, stronger effect = lower value 0.989 | S. cerevisiae deletion strains, locus YHR200W, strain rpn10, stronger effect = lower value 0.986 | S. cerevisiae deletion strains, locus YIL066C, strain RNR3, stronger effect = lower value 0.97 | S. cerevisiae deletion strains, locus YIL073C, strain SPO22, stronger effect = lower value 0.93 | S. cerevisiae deletion strains, locus YIL125W, strain kgd1, stronger effect = lower value 0.973 | S. cerevisiae deletion strains, locus YIR030C, strain dcg1, stronger effect = lower value 0.988 | S. cerevisiae deletion strains, locus YJL095W, strain BCK1, stronger effect = lower value 0.968 | S. cerevisiae deletion strains, locus YJL134W, strain LCB3, stronger effect = lower value 1.01 | S. cerevisiae deletion strains, locus YJL168C, strain set2, stronger effect = lower value 0.986 | S. cerevisiae deletion strains, locus YJL187C, strain SWE1 (second series), stronger effect = lower value 0.99 | S. cerevisiae deletion strains, locus YJR043C, strain POL32, stronger effect = lower value 0.956 | S. cerevisiae deletion strains, locus YKL068W, stronger effect = lower value 0.994 | S. cerevisiae deletion strains, locus YKL085W, strain MDH1 (second series), stronger effect = lower value 0.958 | S. cerevisiae deletion strains, locus YKL085W, strain MDH1, stronger effect = lower value 0.958 | S. cerevisiae deletion strains, locus YKR001C, strain vps1, stronger effect = lower value 0.963 | S. cerevisiae deletion strains, locus YLR039C, strain RIC1, stronger effect = lower value 0.848 | S. cerevisiae deletion strains, locus YLR058C, strain SHM2, stronger effect = lower value 1 | S. cerevisiae deletion strains, locus YLR102C, strain apc9, stronger effect = lower value 0.988 | S. cerevisiae deletion strains, locus YLR262C, strain YPT6, stronger effect = lower value 0.816 | S. cerevisiae deletion strains, locus YLR268W, strain sec22, stronger effect = lower value 0.953 | S. cerevisiae deletion strains, locus YLR330W, strain CHS5, stronger effect = lower value 1.01 | S. cerevisiae deletion strains, locus YLR342W, strain FKS1 (second series), stronger effect = lower value 0.97 | S. cerevisiae deletion strains, locus YLR371W, strain rom2, stronger effect = lower value 0.998 | S. cerevisiae deletion strains, locus YLR418C, strain cdc73, stronger effect = lower value 0.959 | S. cerevisiae deletion strains, locus YML016C, strain PPZ1, stronger effect = lower value 1 | S. cerevisiae deletion strains, locus YML032C, strain rad52, stronger effect = lower value 1 | S. cerevisiae deletion strains, locus YML124C, strain tub3, stronger effect = lower value 0.987 | S. cerevisiae deletion strains, locus YMR078C, strain ctf18, stronger effect = lower value 0.959 | S. cerevisiae deletion strains, locus YMR223W, strain ubp8, stronger effect = lower value 0.979 | S. cerevisiae deletion strains, locus YMR263W, strain SAP30, stronger effect = lower value 1 | [1] 1.02 | S. cerevisiae deletion strains, locus YNL067W, strain RPL9B, stronger effect = lower value 0.965 | S. cerevisiae deletion strains, locus YNL233W, strain BNI4, stronger effect = lower value 0.992 | S. cerevisiae deletion strains, locus YNL250W, strain rad50, stronger effect = lower value 1.01 | S. cerevisiae deletion strains, locus YNL271C, strain bni1, stronger effect = lower value 0.971 | S. cerevisiae deletion strains, locus YNL298W, strain CLA4, stronger effect = lower value 0.959 | S. cerevisiae deletion strains, locus YNL307C, strain MCK1, stronger effect = lower value 0.969 | S. cerevisiae deletion strains, locus YNR052C, strain pop2, stronger effect = lower value 1.01 | S. cerevisiae deletion strains, locus YOL012C, strain htz1 1.31 | S. cerevisiae deletion strains, locus YOL147C, strain pex11, stronger effect = lower value 0.986 | S. cerevisiae deletion strains, locus YOR061W, strain CKA2, stronger effect = lower value 0.996 | S. cerevisiae deletion strains, locus YOR069W, strain VPS5, stronger effect = lower value 0.998 | S. cerevisiae deletion strains, locus YOR136W, strain idh2, stronger effect = lower value 0.98 | S. cerevisiae deletion strains, locus YOR144C, strain elg1, stronger effect = lower value 0.987 | S. cerevisiae deletion strains, locus YOR184W, strain ser1, stronger effect = lower value 0.926 | S. cerevisiae deletion strains, locus YOR316C, strain cot1, stronger effect = lower value 0.976 | S. cerevisiae deletion strains, locus YPL055C, strain LGE1, stronger effect = lower value 0.969 | S. cerevisiae deletion strains, locus YPR119W, strain clb2, stronger effect = lower value 0.983 | S. cerevisiae deletion strains, locus YPR141C, strain kar3, stronger effect = lower value 0.977 | S. cerevisiae deletion strains, locus YPR163C, strain tif3, stronger effect = lower value 0.97 | S. cerevisiae deletion strains, locus YPR167C, strain met16, stronger effect = lower value 0.996 | S. cerevisiae deletion strains, strain wtn01, stronger effect = lower value 0.965 | S. cerevisiae strains, strain wild type, stronger effect = lower value 0.988

CC(C)C[C@H](N)CSSC[C@@H](N)CC(C)C
inactive: S. cerevisiae deletion strains, locus YAL040C, strain CLN3, stronger effect = lower value 0.965 | S. cerevisiae deletion strains, locus YCL061C, strain MRC1 (second series), stronger effect = lower value 1.01 | S. cerevisiae deletion strains, locus YDR363W, strain ESC2, stronger effect = lower value 1 | S. cerevisiae deletion strains, locus YER002W, strain NOP16, stronger effect = lower value 1.02 | S. cerevisiae deletion strains, locus YJR075W, strain HOC1, stronger effect = lower value 1 | [1] 1.01 | S. cerevisiae deletion strains, locus YNL128W, strain TEP1, stronger effect = lower value 1.01 | S. cerevisiae deletion strains, locus YNL175C, strain NOP13, stronger effect = lower value 1.01 | S. cerevisiae deletion strains, locus YNL197C, strain WHI3, stronger effect = lower value 1.01 | S. cerevisiae deletion strains, locus YNL224C, strain SQS1, stronger effect = lower value 1 | S. cerevisiae deletion strains, locus YOR083W, strain WHI5 (second series), stronger effect = lower value 1.03 | S. cerevisiae deletion strains, locus YPL241C, strain CIN2, stronger effect = lower value 1.01
